Data on six compounds can be found in ChEMBL document CHEMBL1961873, “Compounds: GSK PKIS; Assays: Nanosyn kinase panel” (2012).

The target in assay [1] is Tyrosine-protein kinase CSK (Homo sapiens) (UniProt P41240). The settings on record: at 1 µM.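 Note: each value is an averaged inhibition reading.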
The target of assay [2] is T1, Discoidin domain-containing receptor 2 (Homo sapiens) (UniProt Q16832).
T1 sequence (whole entry): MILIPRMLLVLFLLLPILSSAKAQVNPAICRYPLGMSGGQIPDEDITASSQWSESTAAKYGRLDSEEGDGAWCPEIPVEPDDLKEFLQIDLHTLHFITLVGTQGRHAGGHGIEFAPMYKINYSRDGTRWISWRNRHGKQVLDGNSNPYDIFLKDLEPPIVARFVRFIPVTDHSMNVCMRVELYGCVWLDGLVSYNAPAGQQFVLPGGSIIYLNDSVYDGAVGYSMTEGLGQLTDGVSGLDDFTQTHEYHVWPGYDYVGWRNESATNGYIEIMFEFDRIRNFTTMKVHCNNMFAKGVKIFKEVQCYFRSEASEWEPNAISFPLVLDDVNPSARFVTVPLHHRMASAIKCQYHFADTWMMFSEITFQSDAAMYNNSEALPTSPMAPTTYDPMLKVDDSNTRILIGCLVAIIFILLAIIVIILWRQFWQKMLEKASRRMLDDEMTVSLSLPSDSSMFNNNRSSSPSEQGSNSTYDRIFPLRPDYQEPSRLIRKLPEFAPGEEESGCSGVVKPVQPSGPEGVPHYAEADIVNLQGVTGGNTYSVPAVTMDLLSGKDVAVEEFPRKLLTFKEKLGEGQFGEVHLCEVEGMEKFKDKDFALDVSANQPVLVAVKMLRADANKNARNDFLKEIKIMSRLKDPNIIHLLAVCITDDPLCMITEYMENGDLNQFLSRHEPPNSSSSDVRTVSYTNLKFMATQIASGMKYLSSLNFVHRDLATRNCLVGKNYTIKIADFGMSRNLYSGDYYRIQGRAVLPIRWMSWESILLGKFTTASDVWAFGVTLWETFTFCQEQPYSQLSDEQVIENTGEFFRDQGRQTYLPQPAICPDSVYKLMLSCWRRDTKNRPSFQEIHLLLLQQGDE
The settings on record: at 0.1 µM.

For assay [3], the target named is T1, Discoidin domain-containing receptor 2 (Homo sapiens). The settings on record: at 1 µM.
Assay [4] concerns the target Epidermal growth factor receptor (Homo sapiens) (UniProt P00533). The settings on record: at 0.1 µM.
Assay [5] has the same target. The conditions noted are these: at 1 µM.
The test system of assay [6] is Epidermal growth factor receptor (Homo sapiens), P00533 [L858R]. The conditions noted are these: at 0.1 µM.
Epidermal growth factor receptor (Homo sapiens), P00533 [L858R], sequence (P00533 whole entry L858R): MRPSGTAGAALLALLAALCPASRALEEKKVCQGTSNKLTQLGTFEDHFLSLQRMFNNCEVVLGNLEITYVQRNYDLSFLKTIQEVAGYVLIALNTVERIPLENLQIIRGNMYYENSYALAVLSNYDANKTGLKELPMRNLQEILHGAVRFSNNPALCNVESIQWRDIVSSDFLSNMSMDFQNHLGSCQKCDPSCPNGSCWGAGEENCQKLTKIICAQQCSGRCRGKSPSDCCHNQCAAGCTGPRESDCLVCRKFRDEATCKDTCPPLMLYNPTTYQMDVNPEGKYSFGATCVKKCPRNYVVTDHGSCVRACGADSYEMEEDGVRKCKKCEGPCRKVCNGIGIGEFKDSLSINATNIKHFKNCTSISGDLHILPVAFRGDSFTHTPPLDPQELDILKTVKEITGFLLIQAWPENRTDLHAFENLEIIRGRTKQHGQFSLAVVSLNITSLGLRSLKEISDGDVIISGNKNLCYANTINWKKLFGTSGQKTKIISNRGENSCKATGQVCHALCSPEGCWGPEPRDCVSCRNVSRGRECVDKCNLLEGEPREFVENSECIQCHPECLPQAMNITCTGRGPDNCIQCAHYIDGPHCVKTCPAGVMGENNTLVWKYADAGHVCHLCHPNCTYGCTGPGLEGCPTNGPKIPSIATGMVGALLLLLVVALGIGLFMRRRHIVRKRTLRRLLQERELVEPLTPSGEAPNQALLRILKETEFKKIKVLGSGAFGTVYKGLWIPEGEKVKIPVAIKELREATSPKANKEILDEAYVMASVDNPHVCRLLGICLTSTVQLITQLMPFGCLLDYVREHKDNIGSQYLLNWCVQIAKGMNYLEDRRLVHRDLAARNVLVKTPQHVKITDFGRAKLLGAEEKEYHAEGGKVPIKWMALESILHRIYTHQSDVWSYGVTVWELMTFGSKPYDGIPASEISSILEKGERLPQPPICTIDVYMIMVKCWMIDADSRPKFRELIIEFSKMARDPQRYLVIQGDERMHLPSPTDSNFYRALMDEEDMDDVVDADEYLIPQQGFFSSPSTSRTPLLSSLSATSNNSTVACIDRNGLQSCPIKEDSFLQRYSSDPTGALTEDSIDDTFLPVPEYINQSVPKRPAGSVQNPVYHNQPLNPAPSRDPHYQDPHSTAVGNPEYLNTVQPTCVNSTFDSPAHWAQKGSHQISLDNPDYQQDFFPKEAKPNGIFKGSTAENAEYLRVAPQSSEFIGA
Assay [7] has the same test system. The settings on record: at 1 µM.
Assay [8] relates to Epidermal growth factor receptor (Homo sapiens), P00533 [L861Q]. The settings on record: at 0.1 µM.
Epidermal growth factor receptor (Homo sapiens), P00533 [L861Q], sequence (P00533 whole entry L861Q): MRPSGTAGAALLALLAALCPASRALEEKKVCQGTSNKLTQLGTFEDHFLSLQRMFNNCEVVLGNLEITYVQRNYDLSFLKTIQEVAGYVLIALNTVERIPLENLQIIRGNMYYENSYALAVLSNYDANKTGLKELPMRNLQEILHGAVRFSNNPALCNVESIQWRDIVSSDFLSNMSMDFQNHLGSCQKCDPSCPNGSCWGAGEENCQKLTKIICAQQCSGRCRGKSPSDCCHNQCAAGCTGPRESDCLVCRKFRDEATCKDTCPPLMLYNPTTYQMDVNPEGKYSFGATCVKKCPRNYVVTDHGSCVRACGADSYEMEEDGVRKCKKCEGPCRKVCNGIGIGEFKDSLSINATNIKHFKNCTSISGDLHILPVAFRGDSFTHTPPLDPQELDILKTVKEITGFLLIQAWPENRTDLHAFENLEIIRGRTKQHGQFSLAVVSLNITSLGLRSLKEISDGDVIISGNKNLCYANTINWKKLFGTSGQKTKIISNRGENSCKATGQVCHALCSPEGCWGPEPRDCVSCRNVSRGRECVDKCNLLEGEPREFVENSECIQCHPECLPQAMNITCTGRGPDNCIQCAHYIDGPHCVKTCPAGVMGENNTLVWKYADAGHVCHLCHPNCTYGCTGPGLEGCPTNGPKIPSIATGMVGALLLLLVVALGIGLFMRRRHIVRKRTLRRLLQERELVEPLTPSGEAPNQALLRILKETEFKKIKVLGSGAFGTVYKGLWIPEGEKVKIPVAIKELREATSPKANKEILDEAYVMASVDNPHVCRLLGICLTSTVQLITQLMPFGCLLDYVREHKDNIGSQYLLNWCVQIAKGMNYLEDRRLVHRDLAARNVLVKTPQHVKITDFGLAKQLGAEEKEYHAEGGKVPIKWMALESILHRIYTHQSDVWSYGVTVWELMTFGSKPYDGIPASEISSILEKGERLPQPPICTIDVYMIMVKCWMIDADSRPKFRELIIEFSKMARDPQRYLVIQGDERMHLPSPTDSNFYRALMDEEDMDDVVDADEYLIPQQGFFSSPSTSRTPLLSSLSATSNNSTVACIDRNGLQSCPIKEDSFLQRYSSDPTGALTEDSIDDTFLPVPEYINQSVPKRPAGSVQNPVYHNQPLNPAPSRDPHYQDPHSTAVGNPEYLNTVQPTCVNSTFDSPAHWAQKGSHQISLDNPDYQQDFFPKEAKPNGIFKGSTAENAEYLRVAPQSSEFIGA
Assay [9] has the same test system. The settings on record: at 1 µM.
Assay [10] has as its system Epidermal growth factor receptor (Homo sapiens), P00533 [T790M]. The settings on record: at 0.1 µM.
Assay [11] has the same test system. The settings on record: at 1 µM.
The subject of assay [12] is Epidermal growth factor receptor (Homo sapiens), P00533 [L858R,T790M]. The settings on record: at 0.1 µM.
The test system is the same in assay [13]. The conditions noted are these: at 1 µM.
Assay [14] concerns the target Ephrin type-A receptor 2 (Homo sapiens) (UniProt P29317). The conditions noted are these: at 0.1 µM.
Assay [15] shares this target. The settings on record: at 1 µM.
For assay [16], the target named is T2, Ephrin type-A receptor 3 (Homo sapiens) (UniProt P29320).
T2 sequence (whole entry): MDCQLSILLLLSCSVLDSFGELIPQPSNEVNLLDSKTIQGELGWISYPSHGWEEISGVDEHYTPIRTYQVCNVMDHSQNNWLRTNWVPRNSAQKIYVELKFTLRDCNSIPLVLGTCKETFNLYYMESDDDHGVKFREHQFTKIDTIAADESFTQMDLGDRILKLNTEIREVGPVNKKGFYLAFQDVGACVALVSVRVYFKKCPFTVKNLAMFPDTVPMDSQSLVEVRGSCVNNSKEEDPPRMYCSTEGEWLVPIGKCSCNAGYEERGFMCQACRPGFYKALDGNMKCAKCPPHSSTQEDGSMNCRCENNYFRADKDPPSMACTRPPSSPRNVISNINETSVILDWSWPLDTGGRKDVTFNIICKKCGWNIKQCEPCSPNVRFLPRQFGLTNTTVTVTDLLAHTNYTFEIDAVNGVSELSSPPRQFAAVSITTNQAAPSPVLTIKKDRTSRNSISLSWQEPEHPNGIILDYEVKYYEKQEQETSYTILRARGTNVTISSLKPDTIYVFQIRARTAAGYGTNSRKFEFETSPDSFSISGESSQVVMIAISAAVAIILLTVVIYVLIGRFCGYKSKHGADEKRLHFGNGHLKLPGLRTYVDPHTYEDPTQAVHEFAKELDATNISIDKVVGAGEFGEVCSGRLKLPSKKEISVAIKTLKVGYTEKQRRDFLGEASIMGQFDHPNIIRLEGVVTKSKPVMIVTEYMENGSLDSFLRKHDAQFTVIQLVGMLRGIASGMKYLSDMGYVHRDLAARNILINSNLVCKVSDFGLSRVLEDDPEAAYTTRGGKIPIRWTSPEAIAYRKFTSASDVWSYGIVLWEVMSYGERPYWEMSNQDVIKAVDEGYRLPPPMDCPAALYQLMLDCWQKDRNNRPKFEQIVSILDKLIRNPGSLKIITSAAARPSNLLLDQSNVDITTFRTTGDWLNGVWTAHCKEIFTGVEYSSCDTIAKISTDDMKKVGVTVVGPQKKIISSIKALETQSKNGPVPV
The conditions noted are these: at 0.1 µM.

For assay [17], the target named is T2, Ephrin type-A receptor 3 (Homo sapiens). The settings on record: at 1 µM.
Assay [18] deals with Ephrin type-A receptor 4 (Homo sapiens) (UniProt P54764). The conditions noted are these: at 0.1 µM.
Ephrin type-A receptor 4 (Homo sapiens), sequence (P54764 whole entry): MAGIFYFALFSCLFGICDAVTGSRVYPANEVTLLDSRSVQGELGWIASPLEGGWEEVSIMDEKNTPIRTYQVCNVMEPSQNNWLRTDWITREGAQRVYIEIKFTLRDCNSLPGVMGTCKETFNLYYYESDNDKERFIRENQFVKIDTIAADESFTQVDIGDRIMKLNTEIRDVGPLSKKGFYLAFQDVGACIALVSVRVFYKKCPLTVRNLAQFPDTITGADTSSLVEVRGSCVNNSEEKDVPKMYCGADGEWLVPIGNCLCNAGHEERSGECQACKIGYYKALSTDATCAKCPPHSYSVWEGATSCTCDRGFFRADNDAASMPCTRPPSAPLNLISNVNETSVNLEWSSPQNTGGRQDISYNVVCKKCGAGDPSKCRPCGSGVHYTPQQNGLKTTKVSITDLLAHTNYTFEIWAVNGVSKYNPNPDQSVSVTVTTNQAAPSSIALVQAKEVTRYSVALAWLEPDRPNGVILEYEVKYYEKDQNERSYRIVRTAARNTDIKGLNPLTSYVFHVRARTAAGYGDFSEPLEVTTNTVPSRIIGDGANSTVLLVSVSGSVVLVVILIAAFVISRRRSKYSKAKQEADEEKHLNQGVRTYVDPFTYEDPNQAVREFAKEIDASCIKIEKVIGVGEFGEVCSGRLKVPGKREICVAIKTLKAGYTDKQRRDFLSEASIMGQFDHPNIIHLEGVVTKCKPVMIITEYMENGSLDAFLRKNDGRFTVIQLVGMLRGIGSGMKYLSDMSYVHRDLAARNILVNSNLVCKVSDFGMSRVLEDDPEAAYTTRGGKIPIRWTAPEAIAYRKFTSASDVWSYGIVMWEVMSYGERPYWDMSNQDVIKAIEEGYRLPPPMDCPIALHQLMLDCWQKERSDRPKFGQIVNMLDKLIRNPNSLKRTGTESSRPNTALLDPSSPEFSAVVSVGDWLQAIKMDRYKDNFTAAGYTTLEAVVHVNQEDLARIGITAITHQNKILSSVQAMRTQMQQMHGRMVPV
The target is the same in assay [19]. The settings on record: at 1 µM.
The target in assay [20] is T3, Ephrin type-B receptor 2 (Homo sapiens) (UniProt P29323).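 Note: reported as mean inhibition of EPHB2, from the GSK PKIS dataset.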
T3 sequence (whole entry): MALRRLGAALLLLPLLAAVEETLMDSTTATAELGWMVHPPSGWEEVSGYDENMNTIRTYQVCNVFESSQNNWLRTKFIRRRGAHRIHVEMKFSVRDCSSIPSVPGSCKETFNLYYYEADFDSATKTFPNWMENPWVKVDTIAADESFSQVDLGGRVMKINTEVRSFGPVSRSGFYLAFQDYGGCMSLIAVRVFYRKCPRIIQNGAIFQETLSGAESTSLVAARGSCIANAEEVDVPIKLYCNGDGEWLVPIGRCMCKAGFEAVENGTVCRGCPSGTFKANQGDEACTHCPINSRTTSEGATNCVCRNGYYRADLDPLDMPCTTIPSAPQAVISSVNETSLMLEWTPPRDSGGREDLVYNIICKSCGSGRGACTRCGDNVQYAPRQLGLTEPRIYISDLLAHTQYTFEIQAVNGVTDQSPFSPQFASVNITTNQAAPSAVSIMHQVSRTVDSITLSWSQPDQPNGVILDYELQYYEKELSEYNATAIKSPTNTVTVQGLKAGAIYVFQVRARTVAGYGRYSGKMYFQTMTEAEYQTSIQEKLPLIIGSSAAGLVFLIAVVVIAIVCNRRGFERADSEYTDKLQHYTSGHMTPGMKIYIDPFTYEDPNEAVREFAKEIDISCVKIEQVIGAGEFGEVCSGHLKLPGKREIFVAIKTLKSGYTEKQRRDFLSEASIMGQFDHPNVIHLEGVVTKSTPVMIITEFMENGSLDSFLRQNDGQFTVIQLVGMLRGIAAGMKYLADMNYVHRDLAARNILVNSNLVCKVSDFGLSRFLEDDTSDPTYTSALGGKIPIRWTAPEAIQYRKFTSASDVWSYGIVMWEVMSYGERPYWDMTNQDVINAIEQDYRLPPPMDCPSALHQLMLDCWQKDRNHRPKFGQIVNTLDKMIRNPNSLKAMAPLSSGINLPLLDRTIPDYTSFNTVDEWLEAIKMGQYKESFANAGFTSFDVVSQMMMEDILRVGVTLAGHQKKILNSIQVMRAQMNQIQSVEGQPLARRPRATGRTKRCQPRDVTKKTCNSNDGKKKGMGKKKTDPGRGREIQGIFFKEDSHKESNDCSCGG
The conditions noted are these: at 0.1 µM.

Epidermal growth factor receptor (Homo sapiens), sequence (P00533 whole entry): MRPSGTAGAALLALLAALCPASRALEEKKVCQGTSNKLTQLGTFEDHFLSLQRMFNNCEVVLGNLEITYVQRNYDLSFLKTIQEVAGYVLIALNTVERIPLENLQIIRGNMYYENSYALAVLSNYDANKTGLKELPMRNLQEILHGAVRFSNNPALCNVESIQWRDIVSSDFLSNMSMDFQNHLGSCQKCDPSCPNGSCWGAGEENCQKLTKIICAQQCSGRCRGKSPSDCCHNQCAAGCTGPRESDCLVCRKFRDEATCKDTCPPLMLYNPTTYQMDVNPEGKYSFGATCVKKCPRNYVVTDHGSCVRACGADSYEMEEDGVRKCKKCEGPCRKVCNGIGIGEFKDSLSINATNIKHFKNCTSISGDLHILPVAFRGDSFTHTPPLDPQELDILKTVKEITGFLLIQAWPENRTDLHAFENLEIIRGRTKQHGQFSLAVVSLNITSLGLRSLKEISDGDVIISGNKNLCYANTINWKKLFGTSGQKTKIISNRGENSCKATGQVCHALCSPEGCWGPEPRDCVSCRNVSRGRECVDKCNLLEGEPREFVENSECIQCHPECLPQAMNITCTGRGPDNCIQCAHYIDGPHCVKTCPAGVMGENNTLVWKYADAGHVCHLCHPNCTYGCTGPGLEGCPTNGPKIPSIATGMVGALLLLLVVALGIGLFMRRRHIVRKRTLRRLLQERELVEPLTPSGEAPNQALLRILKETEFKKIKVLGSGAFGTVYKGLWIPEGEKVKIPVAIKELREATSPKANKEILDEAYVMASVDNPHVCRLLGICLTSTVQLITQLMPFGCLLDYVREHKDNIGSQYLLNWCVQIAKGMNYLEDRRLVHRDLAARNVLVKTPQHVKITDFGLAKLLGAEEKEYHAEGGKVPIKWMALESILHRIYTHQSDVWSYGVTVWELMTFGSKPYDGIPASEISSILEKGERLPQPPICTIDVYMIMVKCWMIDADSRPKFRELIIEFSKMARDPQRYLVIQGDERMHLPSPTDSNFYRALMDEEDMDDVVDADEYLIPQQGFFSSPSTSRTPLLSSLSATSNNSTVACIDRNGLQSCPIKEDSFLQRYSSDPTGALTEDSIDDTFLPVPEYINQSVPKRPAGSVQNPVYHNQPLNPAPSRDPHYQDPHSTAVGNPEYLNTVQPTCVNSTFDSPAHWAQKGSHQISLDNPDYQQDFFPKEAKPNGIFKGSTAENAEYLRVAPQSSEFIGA
Tyrosine-protein kinase CSK (Homo sapiens), sequence (P41240 2-450 limits assumed): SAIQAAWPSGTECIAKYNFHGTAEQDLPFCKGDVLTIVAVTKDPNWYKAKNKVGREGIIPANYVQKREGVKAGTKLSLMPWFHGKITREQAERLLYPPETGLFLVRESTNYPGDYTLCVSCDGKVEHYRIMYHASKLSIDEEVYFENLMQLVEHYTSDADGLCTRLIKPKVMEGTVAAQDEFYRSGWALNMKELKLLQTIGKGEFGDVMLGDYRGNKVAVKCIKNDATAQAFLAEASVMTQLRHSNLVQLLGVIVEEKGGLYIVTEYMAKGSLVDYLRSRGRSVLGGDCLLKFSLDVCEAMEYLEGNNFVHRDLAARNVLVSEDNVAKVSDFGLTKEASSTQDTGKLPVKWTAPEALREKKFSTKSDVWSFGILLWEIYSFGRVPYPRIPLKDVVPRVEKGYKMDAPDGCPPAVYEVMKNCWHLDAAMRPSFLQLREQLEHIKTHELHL

For orientation: inhibition means the drop in the measured response relative to a control, in per cent. For the compound `COc1cccc(-n2ncc3c(N/N=C/c4ccc(C)cc4)ncnc32)c1`, the inhibition came to 8.35% in assay [1]; 0.39% in assay [2]; 2.37% in assay [3]; 3.01% in assay [4]; 4.71% in assay [5]; 2.45% in assay [6]. The inhibition in [7] came to 11.7%; in [8], 1.42%; in assay [9] it was 6.09%; in assay [10], 0.91%; in assay [11], 2.25%; in assay [12] it was 1.79%. Moreover, the inhibition in [13] stood at 2.55%; in assay [14], 2.45%; in assay [15] it was 1.1%; in assay [16], 3.28%; in assay [17] it was 3.46%; in [18], 7.44%. The inhibition in assay [19] was 11.3%; in assay [20], 6.77%.
For the compound `COc1ccc(-c2nn3ncccc3c2-c2ccnc(Nc3cccc(C(F)(F)F)c3)n2)cc1`, the inhibition in assay [1] worked out at 7.02%; in [2] it was 2.63%; in assay [3], 22%; in assay [4], 9.51%; in assay [5], 19.1%; in assay [6], 4.1%. The inhibition in [7] was 21.7%; in [8] it was 2.85%; in assay [9], 11.8%; in [10], 1%; in [11] it was 2.06%; in assay [12], -0.41%. The inhibition in assay [13] was 7.35%; in assay [14], 0.1%; in [15], -0.64%; in assay [16], 4.37%; in assay [17] it was 5.21%; in assay [18] it was 5.95%. Moreover, the figures for the inhibition in assay [19] and in [20] were 8.87% and 2.91%, respectively.
Turning to `c1ccc(Cc2nc3ccc(Nc4ncnc5ccccc45)cc3[nH]2)cc1`, the inhibition in assay [1] is 30.9%; in [2], 0.85%; in assay [3] it was 1.06%; in assay [4], 24.3%; in [5] it was 67.2%; in assay [6], 2.32%. Also, the inhibition was found to be 11.3% in [7]; 12% in assay [8]; 22.2% in [9]; 2.05% in [10]; 2.67% in assay [11]; 1.06% in assay [12]. Further, the inhibition is -0.39% in assay [13]; 1.21% in assay [14]; 0.81% in assay [15]; 4.49% in assay [16]; 4.41% in assay [17]; 9.01% in assay [18]. The inhibition was found to be 11.7% in assay [19] and 8.45% in [20].
As to `COc1cccc(-n2ncc3c(N/N=C/c4ccc(S(C)(=O)=O)cc4)ncnc32)c1`, the inhibition in [1] is 18.2%; in assay [2] it was 1.49%; in [3], 7.83%; in [4] it was 6.5%; in assay [5], 22.6%; in [6] it was 29.7%. Moreover, the inhibition in [7] was 57.8%; in [8], 8.34%; in assay [9], 20.6%; in [10], 0.29%; in assay [11], 0.63%; in assay [12] it was 0.79%. Further, the inhibition in [13] was 5.78%; in [14], -3.2%; in assay [15] it was 1.45%; in assay [16], -2.15%; in assay [17], -1.2%; in assay [18], 7.26%. The inhibition in assay [19] is 11.7%; in assay [20], 5.46%.
As for `CCn1c(-c2nonc2N)nc2ccc(F)cc21`, the inhibition in assay [1] worked out at 8.91%; in [2] it was 0.92%; in assay [3], 4.58%; in assay [4], 12.1%; in [5], 13.4%; in assay [6], 4.05%. Besides, the inhibition worked out at 12.7% in [7]; 4.88% in [8]; 8.61% in assay [9]; 3% in [10]; 6.26% in assay [11]; 3.36% in assay [12]. For the same compound, the inhibition in assay [13] was 6.82%; in assay [14], 0.18%; in [15], 0.43%; in assay [16], 4.17%; in assay [17], 4.99%; in assay [18], 11.3%. Moreover, the figures for the inhibition in [19] and in assay [20] were 15% and 7.78%, respectively.
Regarding `O=S(=O)(CCOCc1ccc(-c2ccc3ncnc(Nc4ccc(OCc5cccc(F)c5)c(Cl)c4)c3c2)o1)c1ccccc1`, the inhibition was 1.36% in assay [1]; 1.97% in assay [2]; 3.8% in assay [3]; 71.9% in [4]; 84.7% in assay [5]; 25.1% in assay [6]. For the same compound, the inhibition in assay [7] is 77.3%; in assay [8], 33.8%; in assay [9], 68.4%; in assay [10] it was -0.58%; in [11], 2.25%; in assay [12] it was -3.02%. For the same compound, the inhibition in assay [13] is 1.89%; in assay [14] it was -3.01%; in [15], -2.3%; in [16], -1.7%; in assay [17], 0.9%; in assay [18] it was 2.2%. For the same compound, the inhibition came out at 5.8% in [19] and 8% in assay [20].
